Reference: article PMC4552634, “A New Set of Chemical Starting Points with Plasmodium falciparum Transmission-Blocking Potential for Antimalarial Drug Discovery” (PLoS ONE, 2015)
Where two headings read alike, the source gives them in different places. In all, about 13,000 compounds went through this assay and about 3,200 (25%) showed an effect of 50% or more. This is one part of the list.

Test system: P. falciparum stage V gametocytes
Design: BacTiter-Glo ATP luminescence viability of purified stage V gametocytes in 384-well plates, per cent inhibition versus DMSO
Details: 48 h, 5 µM, inhibitor

Structure (SMILES) | % Inhibition [%] | % Inhibition (% Inhibition) [%]
CC1(C)NC(N)=NC(=N)N1OCC1CCCCC1 [TCMDC-131616] | -0.7745 | –
NC(=NCc1ccccc1Cl)NCCc1c[nH]c2ccccc12 [TCMDC-138012] | -46.58 | –
CC(=NN=C(N)N)c1ccc2c(c1)Cc1ccccc1-2 [TCMDC-137666] | 27.22 | –
COc1ccc(C2(CNCC(O)c3cccc([N+](=O)[O-])c3)CCCC2)cc1OC (stereo not drawn) [TCMDC-123699] | 30.43 | –
CC(C)(C)c1nn(-c2ccccc2)c2[nH]c(=O)c(CNC3CCCCC3)cc12 [TCMDC-123551] | 7.742 | –
O=C(n1c(-c2cc3ccccc3n2C(=O)C(F)(F)F)cc2ccccc21)C(F)(F)F [TCMDC-131570] | 0.2533 | –
COc1ccc(Cn2c(Nc3cccc(C(F)(F)F)c3)nc3ccc(C(=O)NCCN4CCCC4)cc32)cc1Cl [TCMDC-138531] | -30.77 | –
N#Cc1cccc(NC(=O)Nc2ccc(-c3cccc(-c4nc5ccc(F)cc5[nH]4)c3)cc2)c1 [TCMDC-133199] | 24.35 | –
Cc1cccnc1Nc1nc(-c2ccccn2)cs1 [TCMDC-125846] | 115 | –
CC1CCC2(CC1)N=C(N)N=C(N)N2OCc1cc2ccccc2c2ccccc12 (stereo not drawn) [TCMDC-131590] | 22.45 | –
CCOc1cc(C)ccc1C1CCN(CCN2CCC(CNC(=O)c3ccc(-c4ccc(C(F)(F)F)cc4)cc3)CC2)CC1 [TCMDC-138805] | 96.77 | –
CC1(C)Cc2c(oc3ncn(CCn4cnc5oc6c(c5c4=N)CC(C)(C)SC6)c(=N)c23)CS1 [TCMDC-125795] | -5.815 | –
Cc1ccccc1C1CCN(c2ccc(NC(=O)c3ccc(Cl)nc3)cc2)CC1 [TCMDC-134586] | 25.08 | –
COc1ccc(NC(=O)NC2CCN(CCCCCNC(=O)/C=C/c3ccc(Cl)c(Cl)c3)C2)c(OC)c1 (stereo not shown) [TCMDC-139525] | 95.6 | –
Cc1[nH]c(C)c(-c2ccc(CCc3ccc(F)cc3F)cc2)c(=O)c1Cl [TCMDC-135462] | 72.17 | –
COc1cc(Cc2cnc(N)nc2N)cc(OCCCS(=O)(=O)O)c1OC [TCMDC-137357] | -4.274 | –
c1ccc2[nH]c(-c3ccc(-c4ccc(CN5CCN(c6ccncc6)CC5)cc4)s3)nc2c1 [TCMDC-136770] | -27.84 | –
FC(F)(F)c1ccc2[nH]c(-c3cccc(-c4ccc(CNCCN5CCNCC5)cc4)c3)nc2c1 [TCMDC-132872] | 109.9 | –
O=C(/C=C/c1ccc(Cl)c(Cl)c1)NC1CCC(CN2CCC(c3nc4ccc(O)cc4[nH]3)CC2)CC1 (stereo not shown) [TCMDC-140227] | 3.463 | –
Cc1ccc(C(=O)Nc2ccc(Nc3ccnc4cc(-c5ccccn5)ccc34)cc2O)cc1 [TCMDC-138205] | 115.7 | –
CCOc1cc(C(=O)NCC2CCN(CC3CCCCC3)CC2)ccc1-c1nc2ccc(Cl)cc2[nH]1 [TCMDC-140914] | -32.49 | –
CS(=O)(=O)Nc1ccc(-c2ccc3ccnc(N)c3c2)cc1 [TCMDC-136788] | 43.95 | –

Structure (SMILES) | % Inhibition [%] | % Inhibition (% Inhibition) [%]
CCN(CC)CCOc1ccc(N(Cc2ccc(C(C)(C)C)cc2)C(=O)c2ccc(Cc3ccccc3)cc2)cc1OC [TCMDC-140667] | 103.5 | –
Cc1nc2c(Nc3nc(-c4ccncc4)cs3)ncnc2n1-c1ccccc1Cl [TCMDC-136288] | 72.25 | –
c1cc(CNCc2ccc3c(c2)OCO3)cc(-c2cccc(CNc3ccc4ncccc4c3)c2)c1 [TCMDC-140721] | -2.829 | –
CN1CCN(c2cc(NC(=O)Nc3ccc(-c4ccncc4)c(Cl)c3)ccc2Br)CC1 [TCMDC-139221] | 36.17 | –
Nc1nc(N)c2c(Oc3cccnc3)cccc2n1 [TCMDC-137990] | -4.996 | –
CCc1cn(CCS(C)(=O)=O)c2ccc(C(=O)N[C@@H](Cc3ccccc3)[C@H](O)CNC(C)(C)CCCC(C)C)cc12 [TCMDC-135268] | 68.72 | –
CC(C)(C)OC(=O)Cn1cnc2cc(NC(=O)c3cc([N+](=O)[O-])cc([N+](=O)[O-])c3)ccc21 [TCMDC-131910] | -17.84 | –
COc1ccc2nc(C)cc(NCc3ccc4ccccc4c3)c2c1.Cl [TCMDC-138977] | 6.085 | –
O=C(NCCCN1CCOCC1)c1csc(Nc2ccc(Cl)c(Cl)c2)n1 [TCMDC-123719] | -63.94 | –
O=C(NCCN1CCOCC1)c1ccc(N2CCC(Oc3ccc4ccccc4c3)CC2)nc1 [TCMDC-134400] | 19.81 | –
O=C(Nc1ccc(-c2nc3ccccc3[nH]2)cc1)c1cnc(Cl)c(Cl)c1 [TCMDC-125109] | -47.86 | –
CC(C)CNCc1ccc(-c2cccc(CN(CCN(C)C)C(=O)NCCc3ccccc3)c2)cc1 [TCMDC-140621] | 102.2 | –
CN(CCCN(C)c1cc(NC(=O)c2ccc(F)cc2)ccn1)Cc1cccc(F)c1 [TCMDC-135041] | -7.091 | –
COc1cc2nc(N3CCC(CNC(=O)c4ccc(-c5ccc(-c6noc(C)n6)cc5C)cc4)CC3)nc(N)c2cc1OC [TCMDC-138155] | 105.9 | –
CC[C@H](C)CNC(=O)c1cncc(-c2cccc(CNCCCc3ccccc3)c2)c1 [TCMDC-134221] | 19.08 | –
COc1ccc(C(=O)N2CCc3cc4nccc(N5CCN6CCC[C@H]6C5)c4cc32)cc1 [TCMDC-140035] | 84.78 | –
COCCOc1cccc(CN2CCC(c3cc4nc(C)cc(C(F)(F)F)n4n3)C2)c1 (stereo not shown) [TCMDC-134506] | -5.307 | –
Oc1ccc2[nH]c(-c3cccc(F)c3)nc2c1CN1CCCC1 [TCMDC-136531] | -40.99 | –
O=C(Nc1ccc(Cl)cc1)Nc1ccc(Cn2ncc(N3CCCNCC3)c(Cl)c2=O)cc1 [TCMDC-133331] | -14.26 | –
Cc1cccc2[nH]c(-c3cccc(-c4cccc(CN5CCN(c6ccncc6)CC5)c4)c3)nc12 [TCMDC-132910] | 41.94 | –
CC1CCCCN1CCCNc1ncc2c(-c3ccc(NC(=O)Nc4cc(C(F)(F)F)ccc4F)c(F)c3)nn(C)c2n1 (stereo not shown) [TCMDC-141608] | 97.41 | –
c1cncc(CN2CCCN(c3ccc4c(c3)CCN(Cc3ccc(-c5ncc[nH]5)cc3)CC4)CC2)c1 [TCMDC-136551] | -8.506 | –

Structure (SMILES) | % Inhibition [%] | % Inhibition (% Inhibition) [%]
CC(=O)Nc1ccc(C2NC(=O)NC(c3ccccc3)=C2c2nc3ccccc3s2)cc1 (stereo not shown) [TCMDC-124535] | -96.89 | –
N#Cc1ccc(-c2ccc(C(=O)NC3CCN(CCN4CCC(c5cn(CCOC6CCCCO6)c6ccccc56)CC4)CC3)cc2)cc1 (stereo not drawn) [TCMDC-138855] | 104.1 | –
CC(CCCC(=O)Nc1ccc(CC(C)NCCc2cccc(Cl)c2)cc1)NCCc1cccc(Cl)c1 (stereo not shown) [TCMDC-139798] | 110.2 | –
CCCC1(NC[C@@H](O)[C@H](Cc2ccccc2)NC(=O)c2cc(NCC)cc(N3CCCCS3(=O)=O)c2)CCCCC1 [TCMDC-135262] | 28.65 | –
CCN(CC)CCn1c(=N)n(CC(O)c2ccc(Cl)c(Cl)c2)c2ccccc21 (stereo not drawn) [TCMDC-124062] | 86.67 | –
COc1cc2nc(NCc3ccc(S(N)(=O)=O)cc3)nc(Nc3ccc(Oc4ccccc4)cc3)c2cc1OC [TCMDC-138256] | 65.95 | –
O=C(/C=C/c1ccc(Br)cc1)NCCCCCN1CCC(c2c[nH]c3ccccc23)CC1 [TCMDC-139199] | 51.21 | –
CC(C)NCc1cccc(-c2ccc(-c3nc4ccc(C(F)(F)F)cc4[nH]3)cc2)c1 [TCMDC-132742] | -56.16 | –
CCOc1ccc2nccc([C@@H](O)[C@@H]3C[C@@H]4CCN3C[C@@H]4CC)c2c1 [TCMDC-125547] | – | -52.19
COc1ccc2c(c1)CCN(CCN1CCC(CNC(=O)c3ccc(-c4ccc(C#N)cc4)cc3)CC1)C2 [TCMDC-138881] | -33.61 | –
CN(C)CCOc1ccc(-c2cc(-c3ccc(Cl)c(O)c3)c(-c3ccnc(N)n3)o2)cc1 [TCMDC-141332] | 28.72 | –
CC(C)c1ccc(CN2CCC(NC(=O)c3ccc(-c4cccc(F)c4)s3)CC2)cc1 [TCMDC-134346] | -27.58 | –
ON=C1CCc2cc(-c3cc(-c4ccc(OC5CCNCC5)cc4)oc3-c3ccncc3)ccc21 [TCMDC-141381] | 91.63 | –
O=c1cc(NCCCNCc2cc(Cl)cc(Cl)c2OCc2ccc(Cl)cc2)[nH]c2ccccc12 [TCMDC-139604] | -52.63 | –
CS(=O)(=O)c1ccc(-c2cncc(Cl)n2)cc1 [TCMDC-135191] | 20.05 | –
CN(C)CCN(C)Cc1ccc(-c2ccc(NC(=O)c3cccc(Cl)c3)cc2)cc1 [TCMDC-132593] | 39.43 | –
CC1CCCCC1N(C)C1CCN(CCCNC(=O)C=Cc2cccc(C(F)(F)F)c2)CC1 (stereo not shown) [TCMDC-124443] | 53.92 | –
CN(C(=O)C(C)(C)Oc1ccc(Cl)cc1)C1CCN(CCCCCNC(=O)/C=C/c2ccc(Cl)c(Cl)c2)CC1 [TCMDC-139990] | 51.05 | –
CC[C@H](C)CNC(=O)c1cncc(-c2ccc(CN3CCC(N4CCCC4)CC3)cc2)c1 [TCMDC-134234] | 36.3 | –
O=C(N[C@@H](Cc1ccccc1)C(=O)NC1CCCc2ccccc21)c1ccc(O)c(-c2cccc(C(F)(F)F)c2)c1 (stereo partly shown) [TCMDC-140820] | 23.49 | –
